# APP 5'UTR act: activates APP 5'UTR luciferase reporter; SH-SY5Y APP 5'UTR luciferase reporter, luminescence; zero percent = DMSO vehicle wells; activation, % at 2 µM; 1% of 190,000 active; AID 1276;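 active = activation above a set limit, based on mean plus 3 SD of controls, cut at about 140% in these data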
# Wee1 degr inh: blocks degradation of human Wee1 kinase. reporter increase, % at 5 µM. AID 1321. HeLa Luc-Wee1K328M stability, luciferase luminescence; 100% = proteasome inhibitor MG132 effect. 1.2% of 220,000 active;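 active = activation above the mean of all tested compounds plus 3 SD, set per screening run, cut at about 8.8% in these data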;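 note: cells exposed to compound for 20 h before luminescence read; 0% = DMSO alone and 100% = MG132 at 30 µM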
# Target sequence (P30291 whole entry K328M): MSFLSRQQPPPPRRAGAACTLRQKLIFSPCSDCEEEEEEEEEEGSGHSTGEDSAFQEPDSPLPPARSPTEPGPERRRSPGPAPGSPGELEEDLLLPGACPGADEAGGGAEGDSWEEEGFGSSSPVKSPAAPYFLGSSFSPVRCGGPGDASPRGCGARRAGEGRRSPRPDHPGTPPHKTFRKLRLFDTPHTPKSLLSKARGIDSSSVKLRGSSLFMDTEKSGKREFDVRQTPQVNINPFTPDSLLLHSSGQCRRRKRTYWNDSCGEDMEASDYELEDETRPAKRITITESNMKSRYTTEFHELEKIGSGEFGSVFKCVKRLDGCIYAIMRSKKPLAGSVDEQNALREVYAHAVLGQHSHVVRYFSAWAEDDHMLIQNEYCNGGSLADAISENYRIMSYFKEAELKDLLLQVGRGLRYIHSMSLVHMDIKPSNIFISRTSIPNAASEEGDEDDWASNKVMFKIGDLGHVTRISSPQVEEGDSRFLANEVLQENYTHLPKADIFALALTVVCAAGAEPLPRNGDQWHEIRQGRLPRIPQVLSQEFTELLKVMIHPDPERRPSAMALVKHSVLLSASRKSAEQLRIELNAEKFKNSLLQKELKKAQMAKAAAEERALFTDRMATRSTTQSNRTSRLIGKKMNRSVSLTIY
# STAT1 act: activators of IFN-gamma induced STAT1 signaling; NIH 3T3 STAT1-luciferase reporter, luminescence; 100% = IFN-gamma alone, no compound; activation (% of control), % at 5.5 µM; 2.6% of 200,000 active; AID 932;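 active = activation above the screen-wide mean activation plus 3 SD, cut at about 130% in these data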;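 note: raw ratio to IFN-gamma control signal so 100% means no change and 0% no light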
# APP 5UTR inh: APP translation inhibition; 0.82% of 190,000 active; inhibition, % at 2 µM; AID 1285; SH-SY5Y APP 5'UTR-luciferase reporter, luminescence;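 active = inhibition above a set limit, derived from the sample mean plus 3 SD, cut at about 45% in these data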
# NF-kB expr up: NF-kB expression increase, human neuronal cells; fold change at 12.5 µM; NF-kB reporter expression; hits give high values; 1.6% of 190,000 active; in the data active = fold change above about 3.3
# Hsp70 act: transcriptional activators of Hsp70 | HeLa Hsp70 promoter luciferase reporter, luminescence; scaled: vehicle 0, proteasome-inhibitor control 100% | activation, % at 10 µM | 0.04% of 200,000 active;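 active = activation above the mean across all tested compounds plus 3 SD, cutoff set per campaign, cut at about 5.5% in these data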;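 note: 100% = MG132 at 30 µM as the positive control and 0% = DMSO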
# STAT1 act conf: STAT1 activation, confirmation assay; 97% of 1,200 active; AID 1262; NIH 3T3 STAT1-luciferase reporter, IFN-gamma potentiation, luminescence; 100% = IFN-gamma EC80 alone, no compound; activation (% of control), % at 5.7 µM; shares compounds with STAT1 act;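 active = activation above a set limit carried over from the earlier primary STAT1 screen, cut at about 140% in these data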;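 note: simple ratio to median IFN-gamma plus DMSO wells so 0% means no light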
# NFkB act STAT1ct: activates NF-kappaB, counter-screen to STAT1 activators | activation (% of control), % at 5.7 µM | HEK293T NF-kB luciferase reporter, TNF-alpha stimulated, luminescence; 100% = TNF-alpha with vehicle only | shares compounds with STAT1 act | 43% of 1,200 active;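 active = activation above the mean of solvent-only control wells plus 3 SD, set per campaign, cut at about 130% in these data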;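 note: TNF-alpha given at a submaximal dose yielding about 80% of full reporter signal; values are well signal over median control so 100% means no change and 0% no light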
# STAT3 act 2: counter-screen for STAT1 activators: human STAT3 activation; shares compounds with STAT1 act; U3A cells STAT3-luciferase reporter, IL-6, luminescence; cells lack STAT1; 100 = IL-6 alone, no compound effect; activation (% of control), % at 5.7 µM; 46% of 1,200 active;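 active = activation above the solvent-only control well mean plus 3 SD, set per plate batch, cut at about 110% in these data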;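 note: 0% = no luminescence and 100% = median IL-6 plus DMSO wells; higher means more STAT3 reporter activation so hits are non-selective activators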
# Starred values were filed as active, the others as inactive; . = no result given. Compounds with a hit are over-represented: about 4.8% of the library has one in this group of screens.
SMILES,APP 5'UTR act,Wee1 degr inh,STAT1 act,APP 5UTR inh,NF-kB expr up,Hsp70 act,STAT1 act conf,NFkB act STAT1ct,STAT3 act 2
COc1ccc(/C=N/Nc2cc(N(C)C)nc(N(C)C)n2)cc1,1.4,-0.6,104.8,-1.4,0.96,-0.3,.,.,.
COc1ccc2oc(=Nc3ccccc3)c(-c3nc4ccccc4[nH]3)cc2c1,137.7*,5.1,161.2*,-137.7,4.18*,-0.3,164.4*,124.5,137.9*
CC1CCN(S(=O)(=O)c2ccc3c(c2)c(=O)c(C(=O)NCc2cccs2)cn3C)CC1,14.2,-2.1,96.4,-14.2,1.3,0.3,.,.,.
Cc1cc(-c2n[nH]c(=S)o2)c(C)n1-c1ccccc1,45.4,2.1,114.8,-45.4,1.26,0.2,.,.,.
Brc1ccc2nc(-c3c[nH]c4ccccc34)cn2c1,213.0*,6.3,194.0*,-213.0,1.04,0.2,286.9*,143.2*,113.4*
CCOC(=O)c1c(C)nc2c3ccccc3ccn12,160.3*,1.7,153.0*,-160.3,5.01*,0.2,201.9*,131.5,119.7*
Cc1ccc(NC(=O)c2ccc(S(=O)(=O)NCC3CCCO3)cc2)cc1 (centres undefined),-10.2,-1.9,94.6,10.2,1.06,-0.2,.,.,.
O=C(CC1Nc2ccccc2NC1=O)c1ccccc1 (centres undefined),33.1,8.4,156.2*,-33.1,2.52,-0.2,206.2*,129.7,165.2*
O=C(N/N=C/C(Cl)=C\c1ccccc1)c1ccco1,.,0.7,.,.,.,.,.,.,.
COc1ccc(Nc2oc(-c3cccs3)nc2C#N)cc1,72.2,4.4,150.8*,-72.2,2.35,0.2,160.2*,119.7,94.2
Fc1ccccc1OCCSc1nnnn1-c1ccccc1,161.9*,1.1,161.2*,-161.9,6.65*,0.3,218.9*,124.5,115.2*
c1ccc(SCc2cc(-c3ccccc3)no2)cc1,115.5,1.7,161.8*,-115.5,2.14,-0.1,175.5*,126.6,102.2
O=C(Nc1nc2ccc(S(=O)(=O)N3CCCC3)cc2s1)c1cccs1,18.2,0.9,113.1,-18.2,1.35,0.2,.,.,.
CC(=O)Nc1cccn(Cc2c(Cl)cccc2Cl)c1=O,9.6,1.0,92.8,-9.6,1.51,-0.1,.,.,.
COc1ccccc1C(=O)N1CCNC(=O)C1CC(=O)Nc1cccc(C)c1 (centres undefined),7.4,-0.8,95.4,-7.4,1.06,-0.1,.,.,.
Cc1c(/C(O)=C2\C(=O)C(=O)N(CCCN(C)C)C2c2ccccc2)cnn1-c1ccccc1 (centres undefined),17.6,-3.5,106.1,-17.6,.,-0.1,.,.,.
Fc1cccc(Cl)c1Cn1nnc2c(-n3ccnc3)ncnc21,1.6,5.4,110.5,-1.6,2.1,-0.2,.,.,.
Cc1cccc(Cn2cnc3c(nnn3Cc3ccc(F)cc3)c2=O)c1,-10.2,0.0,93.3,10.2,0.73,-0.2,.,.,.
Cc1ccc(S(=O)(=O)CCc2ccccn2)cc1,-3.1,0.5,102.5,3.1,1.32,0.1,.,.,.
CCCc1ccc(-c2cc(NC(=O)CSc3nnc(N)s3)n(-c3ccccc3)n2)cc1,97.4,10.4*,159.4*,-97.4,4.39*,-0.1,189.0*,134.4*,110.8*
Cc1nn(-c2nnc(NC3CCCCC3)nn2)c(C)c1Br,134.2,0.1,163.8*,-134.2,2.78,0.2,184.5*,132.8,121.7*
O=C(Nc1ccc(S(=O)(=O)Nc2ncccn2)cc1)c1cnc(Cl)c(Cl)c1,-16.2,-2.3,97.4,16.2,1.18,-0.2,.,.,.
COCCSc1ccccc1C(=O)NCc1ccc(S(N)(=O)=O)cc1,-11.6,-1.4,106.7,11.6,0.9,-0.2,.,.,.
O=C(Nc1ccc(-c2nc3ccccc3s2)cc1)C1=COCCO1,101.9,-0.5,126.3,-101.9,1.42,-0.2,.,.,.
CCN(CCNC(=O)CS(=O)(=O)Cc1nc(-c2cccc(OC)c2)oc1C)c1ccccc1,3.6,1.8,106.9,-3.6,1.03,-0.2,.,.,.
SMILES,APP 5'UTR act,Wee1 degr inh,STAT1 act,APP 5UTR inh,NF-kB expr up,Hsp70 act,STAT1 act conf,NFkB act STAT1ct,STAT3 act 2
COc1ccc(-c2cc(=O)c3cc(OC)ccc3[nH]2)cc1,126.1,1.0,152.9*,-126.1,4.72*,-0.2,165.1*,103.3,100.9
Cc1cc(C(=O)CN2C(=O)NC3(CCCC3)C2=O)c(C)n1-c1ccc2c(c1)OCO2,1.1,2.8,101.4,-1.1,0.83,-0.5,.,.,.
Oc1c(C2=NCCNC(C(F)(F)F)=C2)ccc2ccccc12,132.7,1.7,199.1*,-132.7,6.01*,0.6,221.8*,146.8*,113.9*
CCOc1ccc(N/C(C)=C\C(=O)c2ccc3c(c2)OCCO3)cc1,36.0,-3.3,156.2*,-36.0,3.37*,-0.1,219.9*,134.0*,105.1
O=C(Nc1ccc2sccc2c1)c1ccc(Cl)s1,206.0*,4.5,192.4*,-206.0,7.66*,0.0,275.0*,138.3*,113.1*
O=C(c1ccc2c(c1)OCO2)N1CCCC1,4.4,-2.1,100.7,-4.4,1.36,-0.1,.,.,.
CCc1cc(CNC(=O)CCc2nnc(CCCc3ccccc3)o2)on1,69.8,-0.6,158.0*,-69.8,3.4*,-0.1,168.1*,124.7,115.1*
O=C(O)c1ccc(N/N=C/c2ccc(-c3ccccc3)cc2)cc1,185.7*,-0.7,220.5*,-185.7,10.2*,0.1,320.6*,162.0*,105.6
CC1CCc2nc(NC(=O)C3CCCO3)sc2C1 (centres undefined),172.2*,9.7*,160.8*,-172.2,3.51*,-0.3,189.0*,102.5,96.4
Cc1ccc(C(=O)C(C)OC(=O)c2ccccc2[N+](=O)[O-])cc1 (centres undefined),172.9*,1.4,180.7*,-172.9,9.63*,0.1,213.4*,132.8,127.3*
O=[N+]([O-])/C(C(Cl)=C(Cl)Cl)=C(/NC1CC1)Sc1ccccc1,-8.4,0.1,95.9,8.4,1.19,-0.1,.,.,.
CCOC(=O)/C(=C/C=C1\Sc2cc(C)c(C)cc2N1CC)C(C)=O,26.3,0.4,61.6,-26.3,0.57,-0.2,.,.,.
CC1CCc2nc(/C(C#N)=C/c3ccncc3)sc2C1 (centres undefined),46.6,2.1,151.7*,-46.6,1.15,0.0,159.5*,129.6,94.3
CCOc1ccc(OCc2ccc(C(=O)N/N=C(\C)c3ccccn3)cc2)cc1,-78.5,9.6*,168.8*,78.5*,2.12,0.8,145.6*,188.2*,91.3
COc1ccc(C(=O)/C=C/c2ccc(OC)c(CN3CCOCC3)c2)cc1,27.7,-3.0,93.6,-27.7,2.05,-0.1,.,.,.
COc1ccc(C(=O)Nc2ccc(NC(=O)c3cccs3)cc2)cc1Cl,0.2,-4.5,103.2,-0.3,1.1,-0.4,.,.,.
Cc1cc(/C(N)=N/OC(=O)c2ccccc2Cl)no1,.,0.8,.,.,.,.,.,.,.
CCn1ncc(/C=C2/SC(=S)NC2=O)c1C,10.0,0.2,107.2,-10.0,1.23,-0.2,.,.,.
CCOC(=O)c1ccc(N/C=C/C(=O)c2ccc(OC)cc2)cc1,4.6,4.1,98.0,-4.6,1.56,-0.4,.,.,.

# Bioassay records (PubChem)
